Measured values published in ChEMBL document CHEMBL5606460, “ASAP - DENV-2 NS2B-NS3 protease fluorescence single point” (2024).
The campaign covered roughly 2,000 compounds. About 110 (5.5%) showed an effect of 50% or more. The entries come from a sample that favours strong results as a whole.

Target: Genome polyprotein (dengue virus type 2) (UniProt P29990)
[1] = Thailand/16681/1984, Concentration 25.0 uM, Number of replicates 1.0

SMILES: COc1ccc(S(=O)(=O)n2nc(OC(=O)c3cccc(-c4ccccc4Cl)c3)cc2N)cc1
- inhibition (Thailand/16681/1984, Concentration 49.5 uM, Number of replicates 2.0, Standard deviation 1.4490153953002987 %): 18.8%
- inhibition (Thailand/16681/1984, Concentration 99.01 uM, Number of replicates 2.0, Standard deviation 0.6098804079928887 %): 22.4%
- inhibition (Thailand/16681/1984, Concentration 198.0 uM, Number of replicates 2.0, Standard deviation 5.725656788050292 %): 25.3%

SMILES: COc1ccc(S(=O)(=O)N2CCC(C(=O)Nc3nc4ccccc4s3)CC2)cc1
- inhibition (Thailand/16681/1984, Concentration 49.5 uM, Number of replicates 2.0, Standard deviation 1.3648800018415175 %): 2.28%
- inhibition (Thailand/16681/1984, Concentration 99.01 uM, Number of replicates 2.0, Standard deviation 0.35874487080545164 %): 4.97%
- inhibition (Thailand/16681/1984, Concentration 198.0 uM, Number of replicates 2.0, Standard deviation 3.7738315130637563 %): 5.55%

SMILES: CCCC[C@H](N)C(=O)N[C@@H](C(=O)NCc1ccc(C(N)=O)cc1)c1ccc(OCc2ccccc2)cc1
- inhibition (Thailand/16681/1984, Concentration 49.5 uM, Number of replicates 2.0, Standard deviation 0.45534308736890416 %): -4.77%
- inhibition (Thailand/16681/1984, Concentration 99.01 uM, Number of replicates 2.0, Standard deviation 0.9591594337975816 %): 6.09%
- inhibition (Thailand/16681/1984, Concentration 198.0 uM, Number of replicates 2.0, Standard deviation 4.328590586700157 %): 82.3%

SMILES: CCCCCC(=O)N[C@H](C(=O)Nc1ccc(C(N)=O)cc1)c1ccc(OCc2ccccc2)cc1
- inhibition (Thailand/16681/1984, Concentration 49.5 uM, Number of replicates 2.0, Standard deviation 0.6010644427830669 %): 0.424%
- inhibition (Thailand/16681/1984, Concentration 99.01 uM, Number of replicates 2.0, Standard deviation 0.8411278167455505 %): 0.131%
- inhibition (Thailand/16681/1984, Concentration 198.0 uM, Number of replicates 2.0, Standard deviation 0.2400633914962311 %): -0.732%

SMILES: NC(=O)c1ccc(CNC(=O)c2ccc(OCc3ccccc3)cc2)cc1
- inhibition (Thailand/16681/1984, Concentration 49.5 uM, Number of replicates 2.0, Standard deviation 3.419970703357444 %): -0.579%
- inhibition (Thailand/16681/1984, Concentration 99.01 uM, Number of replicates 2.0, Standard deviation 3.9573061855257445 %): -0.365%
- inhibition (Thailand/16681/1984, Concentration 198.0 uM, Number of replicates 2.0, Standard deviation 3.324054675683989 %): -1.19%

SMILES: NC(=O)c1ccc(CNC(=O)NCc2ccc(OCc3ccccc3)cc2)cc1
- inhibition (Thailand/16681/1984, Concentration 49.5 uM, Number of replicates 2.0, Standard deviation 0.6584955649548859 %): -0.275%
- inhibition (Thailand/16681/1984, Concentration 99.01 uM, Number of replicates 2.0, Standard deviation 0.579227797958503 %): 0.348%
- inhibition (Thailand/16681/1984, Concentration 198.0 uM, Number of replicates 2.0, Standard deviation 0.34476708449941224 %): -0.309%

SMILES: C[C@@H](NCc1ccc(C(N)=O)cc1)c1ccc(OCc2ccccc2)cc1
- inhibition (Thailand/16681/1984, Concentration 49.5 uM, Number of replicates 2.0, Standard deviation 1.6752456853530722 %): 0.14%
- inhibition (Thailand/16681/1984, Concentration 99.01 uM, Number of replicates 2.0, Standard deviation 1.116678580733439 %): 0.358%
- inhibition (Thailand/16681/1984, Concentration 198.0 uM, Number of replicates 2.0, Standard deviation 0.6068608391781741 %): -0.175%

SMILES: CCCC[C@H](N)C(=O)N[C@H](C(=O)NCc1ccc(C(N)=O)cc1)c1ccc(OCc2ccccc2)cc1
- inhibition (Thailand/16681/1984, Concentration 49.5 uM, Number of replicates 2.0, Standard deviation 0.2650581585371317 %): -6.18%
- inhibition (Thailand/16681/1984, Concentration 99.01 uM, Number of replicates 2.0, Standard deviation 5.609533791033077 %): 63.5%
- inhibition (Thailand/16681/1984, Concentration 198.0 uM, Number of replicates 2.0, Standard deviation 0.01804559465842439 %): 99.8%

SMILES: COc1ccccc1C1CCN(C(=O)C2CCN(c3ccc(C=O)cc3)CC2)CC1
- inhibition [1]: 12.3%

SMILES: CN(C)Cc1ccc(C(=O)Nc2cc(Cl)cc(C(=O)NC(C)(C)CO)c2)[nH]1
- inhibition (Thailand/16681/1984, Concentration 49.5 uM, Number of replicates 2.0, Standard deviation 0.5051399787428742 %): 0.205%
- inhibition (Thailand/16681/1984, Concentration 99.01 uM, Number of replicates 2.0, Standard deviation 1.5521383022614499 %): 0.663%
- inhibition (Thailand/16681/1984, Concentration 198.0 uM, Number of replicates 2.0, Standard deviation 0.5964116239079592 %): 5.64%

SMILES: CCN(Cc1cc(Br)ccc1F)C(=O)C1CCN(c2ccc(C=O)cc2)CC1
- inhibition [1]: 15.9%

SMILES: Cc1cc(Cl)c2c(N)ccc(C)c2n1
- inhibition (Thailand/16681/1984, Concentration 49.95 uM, Number of replicates 2.0, Standard deviation 5.268842944255752 %): 34.7%
- inhibition (Thailand/16681/1984, Concentration 99.9 uM, Number of replicates 2.0, Standard deviation 0.5758298004935433 %): 94.7%

SMILES: Cc1cc(Cl)c2cccc(N)c2n1
- inhibition (Thailand/16681/1984, Concentration 49.95 uM, Number of replicates 2.0, Standard deviation 0.6589137143756747 %): 13.5%
- inhibition (Thailand/16681/1984, Concentration 99.9 uM, Number of replicates 2.0, Standard deviation 0.20071745394997703 %): 27.6%

SMILES: Cc1cc(N)c2c(Cl)ccc(Cl)c2n1
- inhibition (Thailand/16681/1984, Concentration 49.95 uM, Number of replicates 2.0, Standard deviation 8.427681720895945 %): -5.26%
- inhibition (Thailand/16681/1984, Concentration 99.9 uM, Number of replicates 2.0, Standard deviation 7.565581927359314 %): -3.92%

SMILES: Cc1cc(CO)c2cccc(Cc3cccc(NC(=O)c4cnn(Cc5c(C)noc5C)c4)c3)c2n1
- inhibition (Thailand/16681/1984, Concentration 49.95 uM, Number of replicates 2.0, Standard deviation 1.4870028556253494 %): -3.7%
- inhibition (Thailand/16681/1984, Concentration 99.9 uM, Number of replicates 2.0, Standard deviation 1.816697484259061 %): -0.8%

SMILES: O=C(Nc1ccc(O)cc1)c1cccc(OCc2c(Cl)cccc2Cl)c1
- inhibition (Thailand/16681/1984, Concentration 49.5 uM, Number of replicates 2.0, Standard deviation 0.38856258601515087 %): 5.85%
- inhibition (Thailand/16681/1984, Concentration 99.01 uM, Number of replicates 2.0, Standard deviation 1.1651546847054868 %): 9.28%
- inhibition (Thailand/16681/1984, Concentration 198.0 uM, Number of replicates 2.0, Standard deviation 0.8272279968409002 %): 12.6%

SMILES: O=C(O)c1cccc(NC(=O)c2cccc(OCc3c(Cl)cccc3Cl)c2)c1
- inhibition (Thailand/16681/1984, Concentration 49.5 uM, Number of replicates 2.0, Standard deviation 0.517131041635451 %): 14.9%
- inhibition (Thailand/16681/1984, Concentration 99.01 uM, Number of replicates 2.0, Standard deviation 0.3657402361338958 %): 47.1%
- inhibition (Thailand/16681/1984, Concentration 198.0 uM, Number of replicates 2.0, Standard deviation 0.23203020217005468 %): 92.1%

SMILES: O=C(Nc1cccc(O)c1)c1cccc(OCc2c(Cl)cccc2Cl)c1
- inhibition (Thailand/16681/1984, Concentration 49.5 uM, Number of replicates 2.0, Standard deviation 2.2599777431890864 %): 6.58%
- inhibition (Thailand/16681/1984, Concentration 99.01 uM, Number of replicates 2.0, Standard deviation 0.8121141369648937 %): 8.41%
- inhibition (Thailand/16681/1984, Concentration 198.0 uM, Number of replicates 2.0, Standard deviation 0.4931997238761773 %): 11.9%

SMILES: Cc1cc(CO)c2cccc(Cc3cccc(NC(=O)[C@@H]4CC(=O)CCN4)c3)c2n1
- inhibition (Thailand/16681/1984, Concentration 49.95 uM, Number of replicates 2.0, Standard deviation 0.827370284601473 %): 15.8%
- inhibition (Thailand/16681/1984, Concentration 99.9 uM, Number of replicates 2.0, Standard deviation 0.7401310286309556 %): 32.9%

SMILES: NC(=O)c1cccc(NC(=O)[C@@H](NC(=O)OCc2ccccc2)c2ccc(OCc3ccccc3)cc2)c1
- inhibition (Thailand/16681/1984, Concentration 49.5 uM, Number of replicates 2.0, Standard deviation 9.041969593425012 %): 3.65%
- inhibition (Thailand/16681/1984, Concentration 99.01 uM, Number of replicates 2.0, Standard deviation 1.1271011381219709 %): 9.06%
- inhibition (Thailand/16681/1984, Concentration 198.0 uM, Number of replicates 2.0, Standard deviation 1.277025907644923 %): 16%

SMILES: CCCCCC(=O)N[C@H](C(=O)NCc1cccc(CN)c1)c1ccc(OCc2ccccc2)cc1
- inhibition (Thailand/16681/1984, Concentration 49.5 uM, Number of replicates 2.0, Standard deviation 0.6286197397778024 %): -3.44%
- inhibition (Thailand/16681/1984, Concentration 99.01 uM, Number of replicates 2.0, Standard deviation 10.030102962525104 %): 65.8%
- inhibition (Thailand/16681/1984, Concentration 198.0 uM, Number of replicates 2.0, Standard deviation 0.2962336766184579 %): 98.7%

SMILES: NCc1cccc(NC(=O)Cc2ccc(OCc3ccccc3)cc2)c1
- inhibition (Thailand/16681/1984, Concentration 49.5 uM, Number of replicates 2.0, Standard deviation 0.3616312555788717 %): -3.09%
- inhibition (Thailand/16681/1984, Concentration 99.01 uM, Number of replicates 2.0, Standard deviation 0.27421312838327405 %): -2.89%
- inhibition (Thailand/16681/1984, Concentration 198.0 uM, Number of replicates 2.0, Standard deviation 0.0354621897496722 %): -1.31%

SMILES: NCc1cccc(NC(=O)[C@@H](NC(=O)OCc2ccccc2)c2ccc(F)cc2)c1
- inhibition (Thailand/16681/1984, Concentration 49.5 uM, Number of replicates 2.0, Standard deviation 2.4011437232418986 %): -4.62%
- inhibition (Thailand/16681/1984, Concentration 99.01 uM, Number of replicates 2.0, Standard deviation 1.9050608177527883 %): -3.96%
- inhibition (Thailand/16681/1984, Concentration 198.0 uM, Number of replicates 2.0, Standard deviation 2.2061626239616485 %): -3.52%
